# According to PubChem BioAssay AID2315 (National Center for Advancing Translational Sciences (NCATS), 2010):
# Among all 290,000 compounds or so, about 27,000 (9.3%) were called active. Many of the other results were omitted from the sample, so actives are more common in it than they were. A number with no mark means an inactive call. No stated cut-off is given here; in the data, active means inhibition mostly above about 28% (no sharp cut-off); inactive means mostly below about 43%. Where a SMILES comes first, the peptide text is derived from it. Bridges are numbered along the chain shown (N, C = ends).
# Assay: A qHTS for Small Molecule Inhibitors of Shiga Toxin; further: 0% is about no effect
# Conditions: Vero cells, Shiga toxin protein synthesis inhibition reporter; at 38.7 µM, active compounds read high
row,SMILES,inhibition
1,Cc1nc(COc2cccc(Cl)c2)sc1C(=O)/C=C/N(C)C,48.6%
2,N#Cc1ccc(-c2nc3cc(C#N)c(C#N)cc3nc2-c2ccccc2)cc1C#N,56.6% (active)
3,COc1ccc(CNC(=O)C2CCN(S(=O)(=O)c3ccc(SC)cc3)CC2)cc1,-9.94%
4,Cc1nc(CNS(=O)(=O)c2cccnc2)cs1,-1.16%
5,O=c1[nH]c(=O)n(Cc2ccco2)c2c1C(C(F)(F)F)(C(F)(F)F)N=C(c1ccco1)N2,58.8% (active)
6,CCc1nnc(NC(=O)c2cccc(S(=O)(=O)N(C)c3ccc(OC)cc3)c2)s1,-10.6%
7,COC(=O)c1sccc1NS(=O)(=O)c1ccc(F)cc1F,11.9%
8,Cc1ccc(NC(=S)Nc2ccc(F)cc2)cc1,27.7%
9,CCN(CC)S(=O)(=O)c1ccc(N2CC(C(=O)NCc3cccnc3)CC2=O)cc1 (stereo not given),-5.91%
10,CCCNC(=O)c1c(Cl)cnn1-c1ccc(C)cc1,59.9% (active)
11,COC(=O)c1sc(NC(=S)NC(=O)c2ccc(C)cc2)nc1C,38.9%
12,CCOC(=O)c1c(NC(=O)C2CCN(S(=O)(=O)c3ccc(Cl)cc3)CC2)sc2c1CCCC2,45.1% (active)
13,COC(=O)c1c(NC(=O)c2ccc(S(=O)(=O)N3CCOCC3)cc2)sc2c1CCN(C(C)C)C2,-17.4%
14,CSc1nnc(C2CCCN(CC(=O)Nc3ccccc3N3CCOCC3)C2)n1C(C)C (stereo not given),-9.97%
15,CCCc1ccc(OCCNC(=O)c2ccccc2Br)cc1,34.3%
16,CCC(C(=O)NC1CCCCC1)N(C(=O)c1snc(C(N)=O)c1N)c1ccc(OC)cc1OC (stereo not given),16.5%
17,CC(C)(C)NC(=O)C(=O)NN=C1CCCCCCC1,60.6% (active)
18,Cc1ccn(CCC(=O)N2c3ccccc3CC2C)n1 (stereo not given),-3.39%
19,O=C(O)CSCc1nc2ccccc2s1,49.5%
20,CCCCC(=O)Nc1ccc2c(c1)OCCO2,70.5% (active)
21,CC(=O)N1CCN(c2ccccc2NC(=S)NC(=O)c2cc3ccccc3o2)CC1,-6.04%
22,CN(CCO)c1ccc(/C=N/Nc2nncc3ccccc23)cc1,41.9% (active)
23,NNC(=O)c1nnn(-c2nonc2N)c1CN1CCCC1,-1.91%
24,COC(=O)c1c(NC(=O)c2cccs2)sc2c1CCCC2,35.1%
25,N#C/C=C1\Sc2ccccc2C(=O)N1CC(=O)N1CCN(S(=O)(=O)c2ccccc2)CC1,122% (active)

row,SMILES,inhibition
1,CCCc1nc(SCC(=O)N2CCCC2)c2c(=O)n(C)c(=O)n(C)c2n1,-3.54%
2,CCN(CC(=O)NCCCN1CCOCC1)S(=O)(=O)c1cc(Cl)ccc1Cl,10.6%
3,CCn1c(C)c(C)c2cc(C(=O)N3CCN(c4cccc(C)c4C)CC3)ccc21,-9.52%
4,CN(Cc1ccc(F)cc1)C(=O)COc1ccc2ccccc2c1,26.4%
5,Cc1cc(C(C)(C)C)n2nc(C)c(-c3ccccc3)c2n1,-4.85%
6,Nc1nonc1-n1nnc(C(=O)N/N=C/c2ccc(Cl)cc2)c1-c1ccc2c(c1)OCO2,-3.05%
7,CCCn1c(C2CCCN2c2nc(-c3ccc(OC)cc3)cs2)nc2ccccc21 (stereo not given),4.08%
8,O=C(CCc1ccccc1)Nc1cccc(-c2nnc(-c3ccco3)o2)c1,19.4%
9,COC(=O)c1cc(OCC(=O)NC2CCCc3ccccc32)cc(C(=O)OC)c1 (stereo not given),-5.73%
10,CN(c1ccccc1)S(=O)(=O)c1cc(C(=O)Nc2nc3ccccc3[nH]2)ccc1Cl,55.5%
11,COc1ccc(C)cc1NC(=O)Nc1ccccc1SC,-0.581%
12,O=C(c1cccs1)N(C(=O)c1cccs1)c1ccccn1,39.7%
13,O=C(C[C@H]1C(=O)N(c2ccc(F)c(F)c2)C[C@@H]1Cc1ccccc1)Nc1ccccc1,-3.22%
14,CCc1nc(SCC(=O)Nc2ccccc2OC)n[nH]1,-3.11%
15,CC(C)C[C@@H](COc1ccccc1)N1CCN(CC(C)C)CCC1=O,6.99%
16,Cc1cccc(N2C(=O)CC(SC(N)=Nc3ccccc3)C2=O)c1 (stereo not given),-8.18%
17,CC(=O)c1sc(NC(=O)c2ccc(C)cc2)nc1C,107% (active)
18,Cc1ccnc(N2C(=O)c3ccccc3C2Nc2ccc3c(c2)OCCO3)c1 (stereo not given),162% (active)
19,COc1ccc(N(CC(=O)NCC2CCCO2)C(=O)CCC(=O)Nc2nccs2)c(OC)c1 (stereo not given),16.4%
20,Cc1cccc(N2C(=O)c3cccnc3C2=O)c1,23.8%
21,CCOC(=O)[C@H]1[C@H]2COc3cc(OC)ccc3[C@@H]2N2C(=O)N(c3ccc(Br)cc3)C(=O)[C@@]12C,-9.26%
22,CC(Oc1ccccc1)C(=O)Nc1c2c(nn1-c1ccccc1)CS(=O)C2 (stereo not given),-1.03%
23,O=C(NCC1CCCO1)c1ccc2ccccc2n1 (stereo not given),69.8% (active)
24,O=C(CCn1nnc2ccccc21)OCC(=O)c1ccc([N+](=O)[O-])cc1,-9.08%
25,O=C(NC(Cc1ccccc1)C(=O)O)/C(=C\c1ccccc1)NC(=O)c1ccco1 (stereo not given),-11.9%

row,SMILES,inhibition
1,CCOc1ccc(N(CC(=O)NCC2CCCO2)S(=O)(=O)c2ccc(C)cc2)cc1 (stereo not given),-4.82%
2,COC(=O)c1sc(NC(=O)c2csc3c2CCCC3)nc1C,76.1% (active)
3,C/C(=N\NC(=O)c1cccc(N2CCCC2=O)c1)c1ccc(N)cc1,38.9%
4,CCOc1ccc(NC(=O)C(C)N2C(=O)c3ccccc3C2=O)cc1 (stereo not given),-15.9%
5,CCOC(=O)C1(Cc2ccccc2C)CCCN(C(=O)CN2C(=O)CSC2=O)C1 (stereo not given),78.9% (active)
6,CC(=O)N1CCSc2ccc(S(=O)(=O)N3CCC(C)CC3)cc21,-12.1%
7,COc1cccc(C(=O)NC(=O)Nc2nc(C)cc(C(F)(F)F)n2)c1,4.77%
8,O=C(CN(C(=O)CNC(=O)c1cccs1)c1cccc(F)c1)NC1CCCCC1,-5.58%
9,COc1cc(/C=N/NC(=O)c2ccc(N3CCCC3=O)cc2)ccc1O,56.5% (active)
10,Cn1nnc(NC(=S)NC(=O)c2ccccc2)n1,64.6% (active)
11,OC(c1nc2ccccc2[nH]1)C(O)C(O)C(O)c1nc2ccccc2[nH]1 (stereo not given),19.2%
12,COc1ccc(S(=O)(=O)N2CCN(C(=O)N(C)C)C2C)cc1 (stereo not given),-15.4%
13,COc1cc2cc(C(=O)N/N=C/c3cccc(OC)c3OC)[nH]c2cc1OC,3.08%
14,CCC(=O)Nc1ccc(C(=O)Nc2cc(C)on2)cc1,37.1%
15,S=C(NCCc1ccccc1)NCc1ccccc1Cl,18.4%
16,CCc1cc(=O)oc2c(C)c(OCC(=O)N3CC[C@@]4(O)CCCC[C@H]4C3)ccc12,-4.55%
17,C[C@@H](O)[C@@H]1NC(=O)[C@H](CCCCN)NC(=O)[C@H](Cc2c[nH]c3ccccc23)NC(=O)[C@H](Cc2ccccc2)NC(=O)[C@H](Cc2ccccc2)NC(=O)[C@H](CC(N)=O)NC(=O)[C@H](CCCCN)NC(=O)[C@@H](NC(=O)[C@@H]2CCCN2)CSSC[C@@H](C(=O)N[C@@H](CCCCN)C(=O)O)NC(=O)[C@H](CO)NC(=O)[C@H](CO)NC(=O)[C@H](Cc2ccccc2)NC1=O (H-PCKNFFWKTFSSCK-OH; disulfide 2-13),-9.69%
18,Cc1ccc(C(=O)NCCNS(=O)(=O)c2ccccc2)cc1,1.8%
19,Cc1cc(-c2ccc(S(=O)(=O)N3CCN(c4cccc(C(F)(F)F)c4)CC3)s2)on1,-3.9%
20,Cc1ccc(C(C)C)cc1OCC(=O)Nc1ccccc1N1CCCC1,38.7%
21,CC1=C(C(=O)Nc2ccccc2)SCCO1,52.1% (active)
22,CN(c1cccc(NC(=O)c2ccc(CN3CCc4ccccc4C3)cc2)c1)S(C)(=O)=O,-12%
23,CN(C(=O)CC1C(=O)NCCN1Cc1ccc(F)cc1Cl)C1CCCCC1 (stereo not given),-14.2%
24,O=c1[nH]cnc(O)c1C(c1ccc(F)cc1)c1c(O)nc[nH]c1=O,8.92%
25,CCOc1ccc(C(=O)Nc2ccc(CN3CCOCC3)cc2)cc1Cl,9.47%

row,SMILES,inhibition
1,CCOC(=O)/C(C#N)=C/c1ccc(N2CCN(Cc3ccccc3)CC2)cc1,32.9%
2,CSc1ccc(CCNC(=O)CS(=O)(=O)Cc2nc(-c3ccccc3F)oc2C)cc1,-3.45%
3,O=C(Nc1ccccc1C(=O)N1CCCCC1)c1ccco1,-5.5%
4,COc1ccc(N2CCN(C(=O)c3ccccc3NC(=O)C3=C(C)OCCS3)CC2)cc1,-21.3%
5,Cc1cc(C)c2oc(C(=O)Nc3ccc(S(=O)(=O)Nc4nccc(C)n4)cc3)cc(=O)c2c1,2.27%
6,COc1ccccc1N1CCN(C(=O)c2cc(-c3ccc(Cl)c(Cl)c3)on2)CC1,0.847%
7,CC(C)n1c(=O)c(C=Nc2ccc(Br)cc2)c(O)n(Cc2ccco2)c1=O,-2%
8,O=C(/C=C/c1ccc2c(c1)OCCO2)c1ccc(O)cc1,56.9% (active)
9,Cc1nn(C)c(C)c1C(C)NC(=O)c1ccc(OC2CCN(Cc3ccccn3)CC2)cc1 (stereo not given),8.35%
10,O=C(Nc1cccc(Cl)c1)Nc1nnc(-c2ccccc2)o1,-12.3%
11,CC(NS(=O)(=O)c1ccc(Br)cc1)C(=O)NCC1CCCO1 (stereo not given),25%
12,Cc1ccc2c(cnn2C(=O)CCC(=O)NC2CCCC2)c1,1.95%
13,CCCCc1nc2ccccc2c(=O)n1NC(=O)c1c(O)c2cccc3c2n(c1=O)CC3,28.4%
14,CCc1ccc(CNC(=O)CCc2nc(-c3cccs3)no2)cc1,-8.04%
15,COc1ccc(N=Nc2ccc(O)c(P(=O)(c3ccccc3)c3ccccc3)c2)cc1,-5.57%
16,COc1ccc(OC)c(S(=O)(=O)N2CCCC(C(=O)NCCc3ccccc3)C2)c1 (stereo not given),9.04%
17,CN(CCc1ccccn1)C(=O)c1ccc(OC2CCN(CCc3ccccc3)CC2)cc1,24.5%
18,Nc1c(-c2cccc(Cl)c2)cnn1-c1cccc([N+](=O)[O-])c1,48.6% (active)
19,O=C(O)c1cccc(N=NN2CCCCCC2)c1,139% (active)
20,O=C(NCCN1CCCC(O)C1)c1cc(COc2c(F)cccc2F)on1 (stereo not given),-6.84%
21,CCCCn1c(N)c(N(CCOC)C(=O)c2oc3ccc(OC)cc3c2C)c(=O)[nH]c1=O,-5%
22,O=C(COc1ccc(S(=O)(=O)Nc2cccc(C(F)(F)F)c2)cc1)N1CCOCC1,-9.6%
23,O=C(CSc1ccccc1)Nc1ccc(C(=O)Nc2cccc(O)c2)cc1,65.7% (active)
24,Cc1cc(SCc2c(F)cccc2Cl)nc(=O)[nH]1,5.47%
25,CC(=O)N1c2ccc(S(=O)(=O)N3CCCC(C(=O)Nc4ccc(C)cc4C)C3)cc2CC1C (stereo not given),-2.6%
